Assay outcomes deposited in PubChem BioAssay by Broad Institute.
This is one part of a sample in which hits are shown more often than they occur.
Tgondii IFNg: blocks Toxoplasma gondii growth in the presence of IFN-gamma. Toxoplasma gondii growth in IFN-gamma-treated host cells; hits give low values. AID 1259416. 3.8% of 69,000 active. activity change, negative = inhibition, % (no concentration beside the values); in the data active = activity change below about -70%, passing the limit was not always enough;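 note: host cells are HeLa cells infected with Toxoplasma gondii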
Each line names hits and unclear results; the compound was inactive in the other large screens; ! = not confirmed by another sample.

Cc1ccc(NC(=O)CCNS(=O)(=O)c2ccccc2)c(C(=O)c2ccccc2)c1	none
CCCC#Cc1ccc2c(c1)O[C@@H](CN(C)Cc1ccccn1)[C@H](C)CN([C@@H](C)CO)S2(=O)=O	none
O=C(CCn1nnc2ccccc21)N1CCCC1c1ccccn1 (stereo not given)	none
CC(=O)c1ccc2c(c1)[C@@H]1C=CC[C@@H]1[C@H](c1cc3c(cc1Br)OCO3)N2	Tgondii IFNg -75
FC(F)(F)C1CN(c2nc(-c3ccccc3)no2)CCO1 (stereo not given)	none
O=C1OC(=O)C2C1[C@@H]1CC[C@H]2O1 (stereo not given in full)	Tgondii IFNg -77
Cc1oc(-c2ccc(C(=O)N3CCC(C)CC3)cc2)nc1CN1CCc2ccccc21	none
O=C(NC(CN1CCCC1)c1ccccc1)c1cn[nH]n1 (stereo not given)	none
COc1cccc(-n2c(=O)c(C(=O)NC3CCCCC3)c(O)c3cccnc32)c1	none
Cc1oc(-c2ccc(C(=O)NC3CCCCCC3)cc2)nc1CN1CCc2ccccc21	Tgondii IFNg -93
COc1cc(C(=O)N2CCC(c3nc(C)n4ccsc34)CC2)cc(OC)c1OC	none
COCCN1C[C@H]2[C@H](C(=O)N(C)C)CCS(=O)(=O)[C@H]2C1	none
O=C(O)CC(NC(=O)CC12CC3CC(CC(C3)C1)C2)C(F)(F)F (stereo not given)	none
CCn1ncnc1C(C)NC(=O)Cc1cc2c(cc1Cl)OCCO2 (stereo not given)	none
O=C(Nc1sc(NC(=O)c2cccs2)nc1-c1cccs1)c1ccccc1	none
Oc1[nH]c2ccccc2c1N=Nc1nc(Nc2ccccc2)nc(N2CCOCC2)n1	Tgondii IFNg -99
COc1cc2c(Oc3ccc(NC(=O)C4(C(=O)Nc5ccc(F)cc5)CC4)cc3F)ccnc2cc1OCCCN1CCOCC1	none
CCn1c(-c2cc(NC(=O)c3cccnc3)n[nH]2)cc2ccc(OC)cc21	none
CC(Sc1nnnn1C)C(=O)n1c2ccccc2c2ccccc21 (stereo not given)	none
Cc1nc(N2CCOC(C(F)(F)F)C2)c2ccsc2n1 (stereo not given)	none
COc1ccc(-c2nc3c(s2)CN(S(=O)(=O)c2cc(C)cc(C)c2)CC3)cc1	Tgondii IFNg -116
O=C(Nc1ccc(-c2nc(-c3ccccc3)co2)cc1)Nc1cccc(C(F)(F)F)c1	none
O=C(NCCc1ccccc1)c1ccccc1Cl	none
COc1cccc2cc(C(=O)Nc3cc4c(cc3NC(C)=O)OCCO4)c(=O)oc12	none
O=C(c1nc2c(s1)CCCC2)N1CCCCC1CCn1ccnc1 (stereo not given)	none
CCc1nc(C)sc1CNC(=O)c1cc(C(C)C)on1	none
O=C(NC(=S)SCc1ccccc1)c1ccc(C(F)(F)F)cc1	none
CCn1c(=O)c(-c2ccn[nH]2)cc2c(C)nc(N)nc21	Tgondii IFNg -74
CC1NCCn2c(COCc3ccccn3)cnc21 (stereo not given)	Tgondii IFNg -83
Cc1nc(-c2ccc(F)cc2)sc1CCNC(=O)C(=O)Nc1ccc(Cl)cc1	none
COc1cccc(-c2ccc3c(c2)O[C@@H](CN(C)Cc2cccnc2)[C@H](C)CN([C@H](C)CO)S3(=O)=O)c1	none
O=C(Cn1ncc2c(N3CCN(c4ccccn4)CC3)ncnc21)NCc1ccccc1	Tgondii IFNg -105
CC(C)CSc1ncc(CNCCc2nc3ccccc3n2C)cn1	none
C=CCn1c(-c2ccccc2)csc1=Nc1ccc(C)cc1	none
O=C1N(Cc2ccccn2)C(=O)C2(CCN(Cc3ccc4c(c3)OCO4)CC2)N1CCc1ccccc1	none
Cc1cc(C(=O)Nc2ccc(N3CCOCC3)cc2)nn1C	none
Cc1ccc2c(c1)NC1(CCN(C(=O)Cc3ccc(F)cc3)CC1)c1cccn1-2	none
Cc1c(C)c(C)c(S(=O)(=O)Nc2cc(-c3ccccc3)nn2CCC#N)c(C)c1C	Tgondii IFNg -88
Cc1cnc(CNC(=O)c2nc(-c3cn(Cc4ccc(F)cc4F)c(C)n3)n3ccccc23)cn1	none
CCOC(=O)c1nn(Cc2ccc(OC)cc2)c2c1CN(C(=O)CCn1nc(C)cc1C)CC2	none
O=C(O)c1cc(C2CC2)nc2ccc(-c3cccc4c3CCNC4)cc12	none
Cc1ccc(S(=O)(=O)Nc2cnc3ccccc3c2)cc1	none
CCCCC(=O)Nc1ccc(C(=O)NC2CCCN(C(=O)C3CC3)C2)cc1 (stereo not given)	none
CCCN(C)C[C@@H]1Oc2cc(/C=C/c3ccccc3)ccc2S(=O)(=O)N([C@H](C)CO)C[C@@H]1C	none
Cc1oc(C2CCN(C(=O)Nc3ccccc3Cl)CC2)nc1C(=O)N1CCCC1	none
CN(C)CCCn1ccnc1-c1c(F)cccc1F	none
CS(=O)(=O)N1C[C@H]2CNC[C@@]2(C(=O)N2CCCCCC2)C1	none
Cc1ccc(CNC(=O)Cn2ncc3c(N4CCN(c5ccccc5)CC4)ncnc32)cc1	none
O=C1c2cccc3cccc(c23)C(=O)N1Cc1ccco1	none
C=CCn1c(=S)sc2c(N3CCN(c4ccccc4)CC3)ncnc21	none
CCn1ccnc1CN1CCN(Cc2ccc(F)cc2)C(=O)C1	none
Cc1cccc(N2CC3(CCN(C(=O)c4cnc5ccccc5c4)C3)CC2=O)c1 (stereo not given)	none
CC(O)CN1CCC2(CC1)CC(Oc1ccccc1)CO2 (stereo not given)	none
Nc1nc(NCC2CCC(CNS(=O)(=O)c3cccc4ccccc34)CC2)nc2ccccc12 (stereo not given)	Tgondii IFNg -77!
CC(C)NC(=O)N1CC[C@@H]2[C@@H](CO)N(C)c3ccc(-c4ccc(F)cc4)cc3[C@@H]21	Tgondii IFNg -79
Cc1cccc2c(-c3cc(C(N)=O)ccn3)c[nH]c12	none
COc1ccccc1OCC(=O)N1CCOCC1c1csc(C)n1 (stereo not given)	none
COc1ccc2[nH]c(=O)c(CN(C)CCc3scnc3C)cc2c1	none
CN(C)c1ccc(CNc2nc(-c3nnc(-c4ccc(Cl)cc4)o3)nc3ccccc23)cc1	none
CC(C)c1ccc(NC(=O)C2CC(=O)N(CCc3c[nH]c4ccc(F)cc34)C2)cc1 (stereo not given)	Tgondii IFNg -81
CCOC(=O)N1CCN(C(=O)c2ccc(N3CCC(NCc4cccs4)CC3)cc2)CC1	none
Cc1nc(C2CCN(CC(=O)Nc3ccc(F)cc3)CC2)ncc1C(=O)Nc1ccccc1	none
O=C(CNC1CCS(=O)(=O)C1)N1CCCC(c2cc3ccccc3cn2)C1 (stereo not given)	none
Cc1nnsc1C(=O)OCc1cc(F)cc(F)c1	Tgondii IFNg -77
CCOC(=O)NC(Nc1cc(C)on1)(C(F)(F)F)C(F)(F)F	none
Cc1oc(C2CCN(C(=O)c3ccc(Br)cc3)CC2)nc1C(=O)N(C)C	none
CCCCNC(=O)c1ccc(-c2nc(CN3CCc4ccccc43)c(C)o2)cc1	none
O=c1[nH]c2cc3c(cc2cc1CN(CCO)Cc1nnnn1Cc1ccccc1)OCCO3	Tgondii IFNg -82
COc1cc(C)c2c(c1)C=CC1C2CCC2(C)C(O)CCC12 (stereo not given)	none
Cc1ccc(N2CCO[C@H]3CN(C(=O)c4cccc(C)n4)C[C@@H]32)nn1	none
CC(=O)N1CCn2c(COCc3ccccn3)cnc2C1C (stereo not given)	none
NC(=O)C(NC(=O)Cn1c(=O)cc(C(=O)N2CCc3ccccc3C2)c2ccccc21)c1ccccc1 (stereo not given)	none
COc1cccc(C#Cc2ccc3c(c2)O[C@H](CN(C)C(=O)CN2CCOCC2)[C@@H](C)CN([C@H](C)CO)S3(=O)=O)c1	none
CN(C)S(=O)(=O)CCNC(=O)C(=O)N1CCc2ccccc21	none
CC[C@H]1CN(C(=O)c2cnn3ccccc23)CC[C@@]1(C)O	none
Cc1oc(-c2ccccc2)nc1Cn1nnc(C(=O)Nc2cccc(Cl)c2)c1C	none
